Measured values reported in PubChem BioAssay (EPA / NIEHS).
“And” between values parts separate entries of the source, which are not always exact repeats. Identical values can stand only once. Records with an inconclusive call do not appear. Where a structure was tested more than once in an assay, its records may differ in their call. The source made the active and inactive calls. How the source made its calls: active means hit-call score of the fitted dose curve at least 0.9, where 1 is the maximum; inconclusive means response in the unintended direction; inactive means score below 0.9.

What was measured:
[1] = TOX21_p53_BLA_p5_viability: Viability Assessment in the Tox21 HCT-116 p53 Agonism Beta-lactamase Assay, Phase 5 (AID 2283600)
How it was run: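 Workflow: seed 4000 cells per well, wait 5 h, add compounds (DMSO, 217-fold dilution), incubate 16 h, load CCF4-AM 2 h, add CellTiter-Glo, read luminescence after 30 min.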

[2] = test system: Thyroperoxidase (TPO), gene 54314; assay: CCTE_Simmons_AUR_rTPO: CCTE's Amplex UltraRed Assay for Thyroperoxidase (TPO) Inhibition, Simmons Lab (AID 2283662);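 on AC50: potency for loss of signal meaning inhibition of peroxidase activity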
How it was run: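 Rat thyroid microsomes (5 ug protein) were incubated with test compound (8 concentrations, 5 nM–87.5 uM final, 0.5% DMSO), 25 uM Amplex UltraRed and 300 uM H2O2 in 200 mM phosphate buffer for 30 min at 37C in the dark; fluorescence read at 544/590 nm.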

[3] = target: Cellular tumor antigen p53 (Homo sapiens) (UniProt P04637); assay: TOX21_p53_BLA_p4_ratio: Tox21 HCT-116 p53 Agonism Beta-lactamase Assay, Ratio, Phase 4 (AID 2283601)
Chain of Cellular tumor antigen p53 (Homo sapiens) (P04637 whole entry, looked up): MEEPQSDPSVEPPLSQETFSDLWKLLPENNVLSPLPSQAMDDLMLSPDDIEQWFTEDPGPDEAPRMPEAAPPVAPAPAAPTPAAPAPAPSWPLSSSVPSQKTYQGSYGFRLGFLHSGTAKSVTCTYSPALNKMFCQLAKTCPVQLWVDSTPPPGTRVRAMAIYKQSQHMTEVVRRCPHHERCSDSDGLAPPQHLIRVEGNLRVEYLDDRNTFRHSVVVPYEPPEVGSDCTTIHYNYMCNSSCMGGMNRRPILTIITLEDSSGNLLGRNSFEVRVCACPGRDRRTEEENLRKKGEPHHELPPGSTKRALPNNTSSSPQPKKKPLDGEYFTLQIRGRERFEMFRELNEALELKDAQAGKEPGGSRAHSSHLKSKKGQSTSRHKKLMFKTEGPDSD
How it was run: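 Signal is the blue/green (460nm/530nm) ratio of cleaved versus uncleaved CCF4-AM substrate, read after 2 h substrate loading. Cells were HCT116 carrying the p53-responsive beta-lactamase reporter, dosed 16 h at 37C, 5% CO2; CellTiter-Glo measured in parallel.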

[4] = Tanguay_ZF_120hpf_MORT_legacy: (Legacy) Oregon State University Tanguay Lab 120 Hour Post-fertilization zebrafish Assay for Mortality (AID 2283633);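 on AC50: fitted as increase in binary mortality versus DMSO negative control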
How it was run: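 5D WT zebrafish, chorion removed 4 hpf; 1 embryo/well from 6 hpf; static exposure to 120 hpf, 28C, dark, sealed. Final DMSO 0.64%. Readout: binary mortality, brightfield, 24 + 120 hpf; DMSO as negative control.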

[5] = Tanguay_ZF_120hpf_YSE_legacy: (Legacy) Oregon State University Tanguay Lab 120 Hour Post-fertilization zebrafish Assay for Yolk Sac Edema (AID 2283634)
How it was run: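 Dechorionate (pronase, 4 hpf) → place one 6 hpf embryo per well → static compound exposure, sealed and foil-covered, 28C, to 120 hpf → record yolk sac edema as present or absent. Final DMSO 0.64%.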

[6] = Tanguay_ZF_120hpf_EYE_legacy: (Legacy) Oregon State University Tanguay Lab 120 Hour Post-fertilization zebrafish Assay for Eye Malformation (AID 2283636)
How it was run: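 Binary brightfield scoring of eye defects at 120 hpf after static exposure from 6 hpf of single pronase-dechorionated wild-type embryos (28C, 0.64% DMSO). Non-mortality endpoints omitted where embryos died; fit vs DMSO.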

[7] = Tanguay_ZF_120hpf_SNOU_legacy: (Legacy) Oregon State University Tanguay Lab 120 Hour Post-fertilization zebrafish Assay for Snout Malformation (AID 2283637)
How it was run: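 Binary snout-malformation call at 120 hpf in wild-type 5D embryos, chorion removed by pronase, under static exposure from 6 hpf at 28C (0.64% DMSO). Embryos dying by 24 or 120 hpf excluded.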

[8] = Tanguay_ZF_120hpf_JAW_legacy: (Legacy) Oregon State University Tanguay Lab 120 Hour Post-fertilization zebrafish Assay for Jaw Malformation (AID 2283638)
How it was run: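 Steps: dechorionate 4 hpf embryos (pronase); plate 1/well at 6 hpf; add test chemical, 0.64% DMSO final; seal, cover, hold at 28C statically to 120 hpf; score jaw defect presence/absence microscopically. Dead embryos not scored.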

[9] = Tanguay_ZF_120hpf_PE_legacy: (Legacy) Oregon State University Tanguay Lab 120 Hour Post-fertilization zebrafish Assay for Pericardial Edema (AID 2283640)
How it was run: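 Embryos from wild-type 5D adults were staged, then dosed in 0.64% DMSO. They were kept sealed in the dark at 28C until 120 hpf. Pericardial edema was then recorded as present or absent.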

[10] = Tanguay_ZF_120hpf_BRAI_legacy: (Legacy) Oregon State University Tanguay Lab 120 Hour Post-fertilization zebrafish Assay for Brain Malformation (AID 2283641)
How it was run: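 Wild-type 5D larvae, static waterborne exposure to 120 hpf, 28C, 0.64% v/v DMSO. Brightfield scoring of brain defects, binary; dead embryos excluded. Positive ctrl 5uM trimethyltin chloride.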

[11] = Tanguay_ZF_120hpf_SOMI_legacy: (Legacy) Oregon State University Tanguay Lab 120 Hour Post-fertilization zebrafish Assay for Somite Malformation (AID 2283647)
How it was run: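 Read-out: presence or absence of somite malformation in 120 hpf larvae, gain-of-signal relative to DMSO baseline. Embryos lacked chorion (pronase, 4 hpf) and were exposed statically from 6 hpf at 28C; dead larvae not scored.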

[12] = Tanguay_ZF_120hpf_CFIN_legacy: (Legacy) Oregon State University Tanguay Lab 120 Hour Post-fertilization zebrafish Assay for Caudal Fin Malformation (AID 2283649)
How it was run: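 Binary presence or absence of caudal fin malformation at 120 hpf, read by brightfield microscopy, with DMSO as baseline. Larvae came from 5D wild-type embryos exposed statically from 6 hpf at 28C after pronase dechorionation.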

[13] = Tanguay_ZF_120hpf_PIG_legacy: (Legacy) Oregon State University Tanguay Lab 120 Hour Post-fertilization zebrafish Assay for Pigmentation Malformation (AID 2283650)
How it was run: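 Pigment malformation recorded as a binary call at 120 hpf in zebrafish (Tropical 5D) exposed singly from 6 hpf after pronase dechorionation. Static, sealed, 28C exposure, 0.64% DMSO; mortality excludes scoring; positive-direction fit against DMSO.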

[14] = Tanguay_ZF_120hpf_CIRC_legacy: (Legacy) Oregon State University Tanguay Lab 120 Hour Post-fertilization zebrafish Assay for Circulatory Malformation (AID 2283651)
How it was run: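 Static exposure, 6–120 hpf, 28C, sealed and dark; one dechorionated 5D embryo/well; DMSO 0.64% v/v final. Binary circulation endpoint by brightfield; dead embryos not scored.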

[15] = Tanguay_ZF_120hpf_SWIM_legacy: (Legacy) Oregon State University Tanguay Lab 120 Hour Post-fertilization zebrafish Assay for Swim Bladder Malformation (AID 2283654);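 further: swim bladder malformation in each larva scored yes or no under brightfield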
How it was run: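 Scoring is binary for swim bladder defects at 120 hpf, by brightfield inspection of zebrafish larvae. Embryos were exposed singly from 6 hpf after pronase dechorionation, at 28C with 0.64% DMSO; mortality excluded scoring.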

[16] = Tanguay_ZF_120hpf_TRUN_legacy: (Legacy) Oregon State University Tanguay Lab 120 Hour Post-fertilization zebrafish Assay for Truncated Body (AID 2283655)
How it was run: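 Truncated body is recorded as a binary endpoint at 120 hpf by brightfield imaging of wild-type 5D larvae. Exposure runs statically from 6 hpf at 28C with 0.64% DMSO; embryos dying earlier are not scored.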

[17] = Tanguay_ZF_120hpf_NC_legacy: (Legacy) Oregon State University Tanguay Lab 120 Hour Post-fertilization zebrafish Assay for Notochord and Tail Malformation (AID 2283656)
How it was run: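 Binary notochord-distortion calls, made by brightfield inspection, form the read-out; activity is fitted in the positive direction against DMSO. Exposure ran statically from 6 to 120 hpf at 28C with 0.64% DMSO.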

[18] = Tanguay_ZF_120hpf_AXIS_legacy: (Legacy) Oregon State University Tanguay Lab 120 Hour Post-fertilization zebrafish Assay for Body Axis Malformation (AID 2283635)
How it was run: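 Chorion is removed with pronase at 4 hpf, then single 6 hpf embryos are dosed (final DMSO 0.64%) and held statically at 28C in sealed, foil-covered plates. At 120 hpf body axis malformation is recorded as present or absent.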

[19] = Tanguay_ZF_120hpf_OTIC_legacy: (Legacy) Oregon State University Tanguay Lab 120 Hour Post-fertilization zebrafish Assay for Otic Vesicle Malformation (AID 2283639)
How it was run: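 Brightfield scoring at 120 hpf, binary present/absent; DMSO negative control, 5uM trimethyltin chloride positive control. Static exposure at 28C, final DMSO 0.64% (vol/vol). Dead embryos not scored for malformation.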

[20] = Tanguay_ZF_120hpf_PFIN_legacy: (Legacy) Oregon State University Tanguay Lab 120 Hour Post-fertilization zebrafish Assay for Pectoral Fin Malformation (AID 2283648);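 further: each larva judged yes or no for fin defect by brightfield with dead larvae skipped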
How it was run: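 Pectoral fin malformation was recorded as a binary endpoint at 120 hpf in wild-type Tropical 5D larvae, which had been dechorionated and exposed statically from 6 hpf at 28C in 0.64% DMSO. Dead embryos were excluded.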

Measured: AC50

Cc1cccc(O)c1
inactive: [1]
active: [2] 19.6 µM

NC(N)=S
inactive: [1] | [3]
active: [2] 19.1 µM and 12.3 µM

CCC(C)(C)C1CCC(=O)CC1
active: [2] 39.3 µM
inactive: [1] | [3]

CCC(C)(CCCC(C)C)OC(C)=O (centres undefined)
inactive: [1] | [3]

C[C@]12CC[C@@H]3c4ccc(O)cc4CC[C@H]3[C@@H]1CC[C@@H]2O
active: [3] 31.4 µM and 17.7 µM and 15.6 µM | [2] 4.86 µM
not listed: [18] | [19] | [20]
inactive: all other assays above

CCCCCC1CCC(=O)O1 (centres undefined)
inactive: [3]

NC(N)=NC(N)=NCCc1ccccc1
inactive: [1] | [3]

CCCCCCCCOC(C)=O
inactive: [3]

C=C(C)C(N)=O
not listed: [2] | [7]
inactive: all other assays above

COc1ccccc1O
active: [2] 21.7 µM
inactive: [1] | [3]

CC/C(=C(\c1ccccc1)c1ccc(OCCN(C)C)cc1)c1ccccc1
active: [1] 64.3 µM [middle of 4 runs] | [3] 40 µM and 84.5 µM and 42 µM | [4] 31.4 µM | [2] 24.2 µM
inactive: [3] | [4] | [5] | [18] | [7] | [19] | [9] | [11] | [20] | [12] | [13] | [14] | [15] | [16] | [17] | [2]

CC(=O)OC(C)(C)C1CC=C(C)CC1 (centres undefined)
inactive: [1] | [3]
